From PubChem BioAssay
LmPK inh – inhibitors of Leishmania mexicana pyruvate kinase; purified LmPK, Kinase-Glo ATP luminescence, 1 h; Potency, µM (titrated, usually from 57.5 µM), for the others: at the highest dose activity change, negative = inhibition, hits mostly inhibitors; actives 0.37% (n = 290,000); note: potency is the fitted concentration of half-maximal effect; % is set by controls: 0 for no effect and ±100 for the full control effect
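Pyruvate kinase activity monitored as ATP production (luciferase luminescence). Conditions: 0.1 nM enzyme, 0.5 mM PEP, 0.1 mM ADP, 1 h, RT; normalized against uninhibited and no-enzyme wells.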
RE007 growth inh – less growth of the S. pombe RE007 Vpr strain. S. pombe RE007 Vpr strain, BacTiter-Glo ATP luminescence, 24 h. Potency, µM (highest dose often 92.2 µM), inactives show top-dose activity change, negative = less growth, hits mostly inhibitors. actives 0.21% (n = 360,000); active = well fitted falling curve with a large enough effect; note: potency is the fitted concentration of half-maximal effect; % is set by controls: 0 for no effect and ±100 for the full control effect; nearly all actives have a fitted effect of over 50% in size
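Fission yeast RE007 carrying one integrated HIV-1 vpr copy, seeded at OD 0.01 in PMG+AL medium with 23 nL pinned compound. Grown 24 h at 30 degrees; viability read by BacTiter-Glo luminescence after 5 min.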
Shiga inhibitor – Shiga toxin inhibition; Vero cells, Shiga toxin protein synthesis inhibition reporter; inhibition, % at 38.7 µM; actives 9.2% (n = 290,000); in the data active = inhibition mostly above about 28%, no sharp cut-off; inactive = mostly below about 43%; note: 0% is about no effect
Tb PYK inh – inhibitors of Trypanosoma brucei pyruvate kinase; TbPYK enzyme, Kinase-Glo Plus ATP luminescence, 45 min; Potency, µM (doses to about 76.8 µM), for inactives: at the highest dose activity, negative = inhibition, usual class: inhibitors; actives 0.12% (n = 410,000); Q57TT1; AID 624173; note: potency is the fitted concentration of half-maximal effect; % is set by controls: 0 for no effect and ±100 for the full control effect; nearly all actives have a fitted effect of over 50% in size
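Screened from lowest to highest concentration, compounds were pinned into TbPYK/substrate mixtures, and ADP (130 uM final) was added. Plates sat at room temperature for 45 min prior to Kinase-Glo Plus detection by luminescence.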
Cycloheximide cs – affects cycloheximide protein synthesis inhibition readout, counter-screen; cell reporter, cycloheximide protein synthesis inhibition counterscreen; max response, %; actives 12% (n = 300,000); AID 2314; in the data active = max response mostly above about 13%, no sharp cut-off; inactive = mostly below about 14%; note: read at 38.3 µM for the half of the compounds with a filed dose; 0% is about no effect
Giardia FBPA inh – blocks Giardia fructose-bisphosphate aldolase activity; Potency, µM (highest dose often 59.6 µM), without a hit: top-dose activity, negative = inhibition, actives largely listed as inhibitors; purified Giardia FBPA; AID 2451; actives 0.71% (n = 290,000); note: potency is the fitted concentration of half-maximal effect; % is set by controls: 0 for no effect and ±100 for the full control effect; nearly all actives have a fitted effect of over 55% in size
Target sequence (A8B2U2 whole entry, looked up): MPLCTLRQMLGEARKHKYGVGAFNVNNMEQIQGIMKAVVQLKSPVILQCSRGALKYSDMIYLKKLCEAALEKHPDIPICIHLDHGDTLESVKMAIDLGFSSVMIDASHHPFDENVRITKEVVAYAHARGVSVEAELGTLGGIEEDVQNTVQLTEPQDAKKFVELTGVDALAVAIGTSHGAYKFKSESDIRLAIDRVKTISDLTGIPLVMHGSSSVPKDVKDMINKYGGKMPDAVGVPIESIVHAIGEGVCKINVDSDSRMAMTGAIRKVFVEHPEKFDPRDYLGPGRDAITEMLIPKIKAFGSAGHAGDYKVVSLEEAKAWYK
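40 nM FBPA preincubated 10 min at RT with compound (up to 57.5 uM final), then substrate plus GAPDH/TPI/NAD/arsenate coupling and diaphorase/resazurin added. Fluorescence read after 20 min at RT, 525/598 nm.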
Active calls of the source: *; [ ] = remark or other dose. The entries come from a sample that favours hits as a whole. Unless noted, calls come from the whole dose curve; as a rule, active = well fitted curve in the direction sought with a large enough effect; inconclusive = small, poorly fitted or top-dose-only effect, or another doubt; inactive = no such curve, though single readings can be large; an effect the other way counts as inactive or inconclusive.

Results for CN(C)S(=O)(=O)c1ccc(C(=O)OCCc2ccccc2)cc1 ?
LmPK inh: -4.5%; RE007 growth inh: 2.5%; Shiga inhibitor: 32.8; Tb PYK inh: 1.5%; Cycloheximide cs: 39.3*; Giardia FBPA inh: -5.4%

Results for O=C(NCc1ccc(Cl)cc1)c1cc2ccccc2o1 ?
Tb PYK inh: -1.8%

Results for COc1ccc(OC)c(CNC(=O)c2nn(C)c3c2CSc2ccccc2-3)c1 ?
Tb PYK inh: 3.8%

How did C/C(=N/NC(=O)c1ccc(-c2ccccc2)cc1)c1cc(O)cc(O)c1 do in these assays?
LmPK inh: -3.6%; RE007 growth inh: -26.3%; Shiga inhibitor: 8.9; Tb PYK inh: 1.8%; Cycloheximide cs: 17.5

Results for CC(C)(C)C1=CC(O)(c2ccccc2)C=C(C(C)(C)C)C1=O ?
LmPK inh: 7.1%; RE007 growth inh: 7.9%; Shiga inhibitor: -4.8; Tb PYK inh: -7.8%; Cycloheximide cs: -2.4; Giardia FBPA inh: -5.0%

What do the screens show for `O=C(CC1SC(N2CCCCC2)=NC1=O)Nc1cccc(C(=O)Nc2ncccc2O)c1` (configuration not stated)?
RE007 growth inh: 10.5%; Tb PYK inh: -5.4%

How did COc1cccc(C(=O)N/N=C/c2ccc(OC)c(COc3ccccc3C(N)=O)c2)c1 do in these assays?
LmPK inh: -7.9%; RE007 growth inh: -10.6%; Shiga inhibitor: 108.7*; Tb PYK inh: 5.8%; Cycloheximide cs: 57.0*

What do the screens show for `CCc1ccc(NC2=CC(=O)CC(C)(C)C2)cc1`?
LmPK inh: -6.1%; RE007 growth inh: -0.8%; Shiga inhibitor: 25.1; Tb PYK inh: 6.8%; Cycloheximide cs: 13.9; Giardia FBPA inh: 1.9%

Results for CC(C)c1nc(SCC(=O)N2CCc3ccccc32)n[nH]1 ?
LmPK inh: 6.2%; RE007 growth inh: -4.5%; Shiga inhibitor: 47.3; Tb PYK inh: -2.6%; Cycloheximide cs: 20.8*; Giardia FBPA inh: 1.2%

What do the screens show for `CC(=O)Nc1ccc(-c2csc(Nc3cc(C)ccn3)n2)cc1`?
LmPK inh: 9.4%; RE007 growth inh: -8.4%; Shiga inhibitor: 77.9*; Tb PYK inh: 0.4%; Cycloheximide cs: 48.6*; Giardia FBPA inh: -19.6%

What do the screens show for `CCC(C(=O)N1CCN(c2ccccc2)CC1)n1c(C)c2cnn(-c3ccccc3)c(=O)c2c1C` (configuration not stated)?
Tb PYK inh: -4.0%

What do the screens show for `OC(CNCc1cccs1)c1ccccc1` (configuration not stated)?
LmPK inh: -1.9%; RE007 growth inh: -12.8%; Shiga inhibitor: -3.7; Tb PYK inh: 10.8%; Cycloheximide cs: 0.8; Giardia FBPA inh: 12.0%

What do the screens show for `COc1cc(/C=N/NC(=O)c2cc(C)oc2C)ccc1O`?
LmPK inh: -0.8%; RE007 growth inh: 1.8%; Shiga inhibitor: 27.9; Tb PYK inh: 2.1%; Cycloheximide cs: 8.6; Giardia FBPA inh: 0.0%

Results for CC(=O)OCC(NC(=O)C1CCCN1C(=O)OC(C)(C)C)C1OC(n2cc(F)c(=O)[nH]c2=O)C(OC(C)=O)C1OC(C)=O (configuration not stated) ?
Shiga inhibitor: 19.1; Cycloheximide cs: -3.7; Giardia FBPA inh: 4.7%

What do the screens show for `NC1=NCC2c3ccccc3Cc3ccccc3N12` (configuration not stated)?
Shiga inhibitor: -2.3; Tb PYK inh: 0.0%; Cycloheximide cs: -9.2; Giardia FBPA inh: -2.8%

What do the screens show for `O=CN(/C=C1\Sc2ccccc2C1=O)Cc1ccccc1`?
LmPK inh: 13.4%; RE007 growth inh: -17.5%; Shiga inhibitor: 67.2*; Tb PYK inh: 5.9%; Cycloheximide cs: 40.0*; Giardia FBPA inh: -2.6%

Results for Cc1csc(NC(=O)c2nc3nccc(C)n3n2)n1 ?
LmPK inh: -8.6%; RE007 growth inh: -9.0%; Shiga inhibitor: 71.9*; Tb PYK inh: inconclusive; Cycloheximide cs: 18.3*; Giardia FBPA inh: inconclusive

How did O=C(/C=C/Nc1cccc([N+](=O)[O-])c1)c1cccs1 do in these assays?
LmPK inh: 1.2%; RE007 growth inh: -3.5%[3.69 µM]; Shiga inhibitor: 88.6*; Cycloheximide cs: 32.3*; Giardia FBPA inh: -10.4%

Results for CCOC(=O)c1c(C)oc2c1cc(NS(=O)(=O)c1ccc(C(=O)O)cc1)c1ccccc12 ?
LmPK inh: -3.3%; RE007 growth inh: -7.0%; Shiga inhibitor: 15.0; Tb PYK inh: -11.1%; Cycloheximide cs: 0.3; Giardia FBPA inh: inconclusive

How did CCCNS(=O)(=O)c1ccc(NC(=O)c2cccnc2)cc1 do in these assays?
LmPK inh: -1.5%; RE007 growth inh: 0.6%; Shiga inhibitor: -2.2; Tb PYK inh: -7.2%; Cycloheximide cs: -3.6; Giardia FBPA inh: 1.1%

What do the screens show for `O=C(/C=C\Nc1ccccc1Br)c1ccc2c(c1)OCO2`?
LmPK inh: 6.2%; RE007 growth inh: -12.5%; Shiga inhibitor: -5.7; Tb PYK inh: 0.1%; Cycloheximide cs: -2.8; Giardia FBPA inh: -10.3%

How did C=CCNCCCCOc1ccc(OCc2ccccc2)cc1 do in these assays?
LmPK inh: -6.7%; RE007 growth inh: -5.9%; Shiga inhibitor: 59.6*; Tb PYK inh: 5.2%; Cycloheximide cs: 47.9*; Giardia FBPA inh: inconclusive

Results for Cc1ccc(OCC(=O)Nc2ccccc2[N+](=O)[O-])c(Br)c1 ?
LmPK inh: 0.3%; RE007 growth inh: 366.7%; Shiga inhibitor: 121.6*; Tb PYK inh: 8.9%; Cycloheximide cs: 42.0*; Giardia FBPA inh: 7.8%

How did CN=C(Nc1ccc(Cl)cc1)c1ccc(C(F)(F)F)cc1 do in these assays?
LmPK inh: -2.8%; RE007 growth inh: -12.5%; Shiga inhibitor: 26.8; Tb PYK inh: -0.5%; Cycloheximide cs: 14.7*; Giardia FBPA inh: -0.9%

How did O=C(N/N=C/c1ccc[nH]1)c1cc(-c2ccc(Cl)cc2)nc2ccccc12 do in these assays?
LmPK inh: 0.3%; RE007 growth inh: 4.9%; Shiga inhibitor: 10.5; Tb PYK inh: -3.6%; Cycloheximide cs: 8.9; Giardia FBPA inh: -10.2%

What do the screens show for `COc1ccc2nc(N3CCCC(C(=O)NCCc4ccc(OC)c(OC)c4)C3)sc2c1` (configuration not stated)?
LmPK inh: 6.0%; RE007 growth inh: -8.3%; Shiga inhibitor: 95.1*; Tb PYK inh: 3.2%; Cycloheximide cs: 17.0*; Giardia FBPA inh: 8.0%

Results for COc1ccc(OCC(=O)Nc2cccc(OC)c2)cc1 ?
LmPK inh: -13.6%; RE007 growth inh: 7.4%; Shiga inhibitor: 103.2*; Tb PYK inh: 3.3%; Cycloheximide cs: 42.3*; Giardia FBPA inh: -13.1%

How did C/C(=N\NC(=O)CNC(=O)c1cccc(F)c1)c1ccc2ccccc2c1 do in these assays?
LmPK inh: -0.3%; RE007 growth inh: 0.3%; Shiga inhibitor: -9.8; Tb PYK inh: -1.7%; Cycloheximide cs: -4.2

What do the screens show for `O=C1NC2CCCCN2C12CCN(CCCN1c3ccccc3CCc3ccc(Cl)cc31)CC2` (configuration not stated)?
Tb PYK inh: 1.4%

What do the screens show for `CC(=O)Cn1nnc2sc(-c3ccccc3)cc2c1=O`?
LmPK inh: 11.9%; RE007 growth inh: -12.2%; Shiga inhibitor: 92.7*; Tb PYK inh: -2.1%; Cycloheximide cs: 46.5*; Giardia FBPA inh: -5.6%

Results for Cc1cccc(C(=O)NNC(=O)/C=C/C(=O)O)c1 ?
LmPK inh: -13.1%; RE007 growth inh: -2.7%; Shiga inhibitor: -6.4; Tb PYK inh: 4.0%; Cycloheximide cs: 2.0; Giardia FBPA inh: 2.1%
